Only some compounds are listed: those with a hit (about 2.9% of all), similar ones and a draw of the others.
PP1 inh = counter-screen for PP5 inhibitors: inhibitors of human PP1-alpha; P62136; purified PP1alpha, OMFP fluorescence; inhibition, % at 6.7 µM; 320,000 tested, 0.9% active; AID 2235;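 active = inhibition above the mean inhibition of all tested compounds plus 3 SD, computed separately for each screening campaign, cut at about 15% in these data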
Granule exo inh = lytic granule exocytosis inhibition | TALL-104 LAMP-1 surface exposure, flow cytometry; cells stimulated with thapsigargin and PMA | inhibition, % at 10 µM | 360,000 tested, 0.66% active;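 active = inhibition above about 55%, limit read from the data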
B2AR ag = agonists of human beta-2 adrenergic receptor inducing internalization | Am2.2-beta2AR cells, FAP receptor internalization, flow cytometry | 340,000 tested, 0.43% active | response, % (concentration not given with the values) | P07550 | AID 504454;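 active = response above a set limit, near 3 SD of response in nonfluorescent compounds, cut at about 42% in these data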
GRK2 aptamer HTS = inhibitors of human GRK2 displacing RNA aptamer; P25098; inhibition of aptamer binding, % at 10 µM; AID 488847; 330,000 tested, 0.59% active; bead flow cytometry, FAM-aptamer displacement from GRK2;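 active = inhibition of aptamer binding above 40%, roughly 3 SD of noise, on plates passing a quality check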;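 also: median bead fluorescence of bound FAM aptamer so fluorescent compounds give negative values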
Target sequence (P25098 whole entry, looked up): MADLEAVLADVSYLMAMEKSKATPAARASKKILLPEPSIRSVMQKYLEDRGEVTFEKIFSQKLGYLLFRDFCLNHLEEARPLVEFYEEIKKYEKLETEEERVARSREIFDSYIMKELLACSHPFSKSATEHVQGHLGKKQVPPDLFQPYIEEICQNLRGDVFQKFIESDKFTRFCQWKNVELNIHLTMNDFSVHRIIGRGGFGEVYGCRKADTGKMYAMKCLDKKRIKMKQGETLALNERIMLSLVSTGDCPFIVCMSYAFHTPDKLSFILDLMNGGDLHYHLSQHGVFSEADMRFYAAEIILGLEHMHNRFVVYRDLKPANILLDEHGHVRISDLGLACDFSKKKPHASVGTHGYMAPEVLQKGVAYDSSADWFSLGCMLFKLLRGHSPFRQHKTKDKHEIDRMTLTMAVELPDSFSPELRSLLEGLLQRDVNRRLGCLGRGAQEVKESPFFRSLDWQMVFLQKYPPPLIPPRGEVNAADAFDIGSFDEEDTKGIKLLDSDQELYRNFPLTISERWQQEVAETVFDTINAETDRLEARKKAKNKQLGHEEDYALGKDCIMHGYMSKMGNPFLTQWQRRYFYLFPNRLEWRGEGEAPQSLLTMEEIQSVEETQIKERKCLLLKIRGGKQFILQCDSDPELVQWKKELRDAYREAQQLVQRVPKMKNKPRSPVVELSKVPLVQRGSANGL
NadD block = blocks S. aureus nicotinate mononucleotide adenylyltransferase | purified NadD enzyme, colorimetric absorbance read-out | inhibition, % at 20 µM | 360,000 tested, 0.78% active | AID 602399; in the data active = inhibition above about 26%
Each line names hits and unclear results; the compound was inactive in the other large screens.

CCN(CC)S(=O)(=O)c1ccc(N=Cc2c(O)n(-c3ccccc3)c(=O)[nH]c2=O)cc1	none
Clc1ccc(CO/N=C(\Cn2ccnc2)c2ccc(Cl)cc2Cl)c(Cl)c1	PP1 inh 33 (no result: Granule exo inh, B2AR ag, NadD block)
CC12C=CC(=O)C=C1CCC1C2C(O)CC2(C)C1CCC2(C)O (centres undefined)	none (no result: PP1 inh, GRK2 aptamer HTS)
O=C1NC(=O)N(c2ccc3c(c2)OCO3)C(=O)/C1=C/c1cccs1	B2AR ag 45, GRK2 aptamer HTS 44
Cc1c(CCC(=O)N2C[C@H]3C[C@@H](C2)c2cccc(=O)n2C3)c(=O)oc2c(C)c(O)ccc12	none (no result: PP1 inh, B2AR ag, GRK2 aptamer HTS)
CCOC(=O)c1c(/N=C/c2c(O)n(-c3ccc(F)cc3)c(=S)[nH]c2=O)sc2c1CCCC2	none
O=C1NC(=O)N(c2ccc3c(c2)OCO3)C(=O)/C1=C/c1ccsc1	none
O=c1c2ccccc2[se]n1-c1ccccc1	Granule exo inh 82
COC(=O)C1=C(C(=O)OC)SC2(S1)C(C(=O)OC)=C(C(=O)OC)Sc1c2ssc1=O	Granule exo inh 100, B2AR ag 58 (no result: PP1 inh, GRK2 aptamer HTS)
CCN(CCCl)c1cc(CN(C)C)cc(NC(=O)c2ccc(C(=O)Nc3cc(CN(C)C)cc(N(CC)CCCl)c3)cc2)c1	B2AR ag 47 (no result: PP1 inh, GRK2 aptamer HTS)
Fc1cccc(-c2ccc3c(c2)CN(c2cccc(Cl)c2)Cc2cnnn2-3)c1	none (no result: PP1 inh, B2AR ag, GRK2 aptamer HTS)
CNCCc1ccccc1	none (no result: Granule exo inh, B2AR ag, NadD block)
O=C1NC(=O)C(=Cc2ccc(-c3ccc(Cl)cc3)o2)C(=O)N1	B2AR ag 60, NadD block 39
O=C(NC1CCCCC1)N1Cc2cc(-c3cccc(F)c3)ccc2-n2nncc2C1	none (no result: PP1 inh, B2AR ag, GRK2 aptamer HTS)
CC(C)c1oc(=O)cc2c1[C@@H](O)[C@H]1OC(=O)[C@@]3(C)CC[C@@H](O)[C@@]2(C)C13 (some centres undefined)	B2AR ag 84
CC(C)(C)C(=O)N1Cc2cc(N3CCCCC3)ccc2-n2nncc2C1	none (no result: PP1 inh, B2AR ag, GRK2 aptamer HTS)
CC(C)c1oc(=O)cc2c1[C@@H](O)[C@H]1OC(=O)[C@@]3(C)C[C@@H](O)[C@@H](O)[C@@]2(C)C13 (some centres undefined)	B2AR ag 75
O=C(COC(=O)c1cc(Br)cc(Br)c1O)NC12CC3CC(CC(C3)C1)C2	none (no result: PP1 inh, B2AR ag, GRK2 aptamer HTS)
O=C1NC(=O)C(=Cc2ccc(-c3ccc(S(=O)(=O)N4CCOCC4)cc3)o2)C(=O)N1	none
Cc1ccc(/C=C2\C(=O)NC(=O)N(CCc3ccc(F)cc3)C2=O)s1	Granule exo inh 92
Cc1ccc([C@@H]2C[C@H]3[C@@H](CN2S(=O)(=O)c2ccc(Cl)cc2)C(=O)C[C@@H](c2ccccc2F)N3S(=O)(=O)c2ccc(C)cc2)cc1	none (no result: PP1 inh, B2AR ag, GRK2 aptamer HTS)
COC(=O)C1=C(c2ccc(F)cc2OCc2ccccc2)C[C@@H]2CC[C@H]1N2C(=O)NC1Cc2ccccc2C1	PP1 inh 17
C=C(C)[C@@H]1[C@H]2OC(=O)[C@H]1[C@]1(O)C[C@H]3O[C@]34C(=O)O[C@H]2[C@]14C	none (no result: PP1 inh, GRK2 aptamer HTS)
CN1CCN(Cc2nc3ccccc3c(=O)[nH]2)CC1	none
O=C1NC(=O)C(=Cc2ccc(Sc3ccccc3)o2)C(=O)N1	Granule exo inh 98
Cc1cc(/C=C2\C(=O)NC(=O)N(Cc3ccco3)C2=O)c(C)n1-c1ccc(C(=O)O)cc1	none
O=C1NC(=O)N(CCc2ccc(F)cc2)C(=O)/C1=C\C=C\c1ccccc1	Granule exo inh 66, NadD block 36 (no result: PP1 inh, GRK2 aptamer HTS)
CC(C)CCNC(=O)c1c(N)n(Cc2ccc3c(c2)OCO3)c2nc3ccccc3nc12	Granule exo inh 56
COc1ccc(Cl)cc1N=Cc1c(O)n(C)c(=O)n(C)c1=O	B2AR ag 57
O=C1NC(=O)N(Cc2ccc(F)cc2)C(=O)/C1=C/c1cccs1	Granule exo inh 56
COc1ccccc1N=Cc1c(O)n(C)c(=O)n(C)c1=O	none
COc1ccc2c(c1)C(NC(C)=O)CCc1cc(OC)c(OC)c(OC)c1-2 (centres undefined)	none (no result: PP1 inh, GRK2 aptamer HTS)
COC(=O)C1=C(c2ccccc2OCc2ccccc2)C[C@@H]2CC[C@H]1N2C(=O)NCc1ccc(C(C)(C)C)cc1	PP1 inh 17
O=[N+]([O-])c1ccc(OP(=O)(O)Oc2ccc([N+](=O)[O-])cc2)cc1	none (no result: PP1 inh, GRK2 aptamer HTS)
COc1ccc(CN2Cc3cc(N4CCCCC4)ccc3-n3nncc3C2)cc1	none (no result: PP1 inh, B2AR ag, GRK2 aptamer HTS)
O=C1NC(=O)C(=Cc2ccc(-c3ccc(F)cc3O)o2)C(=O)N1	B2AR ag 42
C=CCN1C(=O)NC(=O)/C(=C/C=C/c2ccccc2)C1=O	B2AR ag 75 (no result: PP1 inh, GRK2 aptamer HTS)
O=c1c2ccccc2nc(CNc2ccccc2)n1-c1ccccc1	none
Cc1ccc(/C=C2\C(=O)NC(=O)N(Cc3ccccc3Cl)C2=O)o1	B2AR ag 59
